Laboratory results reported in PubChem BioAssay AID1159580 (chemical genetic matrix, 2015).
Hit rate of the full screen: of about 5,500 compounds, about 2,000 (36%) were called active. Not shown: some 18% with an inconclusive outcome. Cut-off read from the data, not from the text of the source: active = normalized growth mostly below about 0.91 (no sharp cut-off); inconclusive = no clear call, values can overlap the other calls; inactive = mostly above about 0.92. Some of the results follow.

Experiment: chemical genetic growth profiling, strain panel (AID 1159580);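 note: tested at 20 µM; growth read once vehicle control cultures reached saturation at 30 °C; 1 = growth at the plate median or of vehicle wells; lower values mean less growth of the strain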
Conditions: growth OD

Measured: normalized growth

CN[C@@H]1[C@H](OC2[C@H](O[C@H]3[C@H](O)[C@@H](O)[C@H](N=C(N)N)[C@@H](O)[C@@H]3N=C(N)N)O[C@@H](C)[C@]2(O)C=O)O[C@@H](CO)[C@H](O)[C@H]1O (stereo not given in full)
inactive: S. cerevisiae deletion strains, locus YKL009W, strain mrt4, stronger effect = lower value 1.03 | S. cerevisiae deletion strains, locus YKL068W, stronger effect = lower value 1 | S. cerevisiae deletion strains, locus YKL085W, strain MDH1 (second series), stronger effect = lower value 1 | S. cerevisiae deletion strains, locus YKL085W, strain MDH1, stronger effect = lower value 1 | S. cerevisiae deletion strains, locus YKL160W, strain elf1, stronger effect = lower value 1.02 | S. cerevisiae deletion strains, locus YKL190W, strain CNB1, stronger effect = lower value 0.997 | S. cerevisiae deletion strains, locus YKR001C, strain vps1, stronger effect = lower value 1.01 | S. cerevisiae deletion strains, locus YKR026C, strain gcn3, stronger effect = lower value 1 | S. cerevisiae deletion strains, locus YKR091W, strain srl3, stronger effect = lower value 1.01 | S. cerevisiae deletion strains, locus YLL001W, strain dnm1, stronger effect = lower value 1.03 | S. cerevisiae deletion strains, locus YLL026W, stronger effect = lower value 1.02 | S. cerevisiae deletion strains, locus YLL041C, strain sdh2, stronger effect = lower value 1 | S. cerevisiae deletion strains, locus YLR027C, strain aat2, stronger effect = lower value 1.02 | S. cerevisiae deletion strains, locus YLR039C, strain RIC1, stronger effect = lower value 0.997 | S. cerevisiae deletion strains, locus YLR058C, strain SHM2, stronger effect = lower value 1.01 | S. cerevisiae deletion strains, locus YLR102C, strain apc9, stronger effect = lower value 1.01 | S. cerevisiae deletion strains, locus YLR113W, strain HOG1, stronger effect = lower value 0.964 | S. cerevisiae deletion strains, locus YLR221C, strain rsa3, stronger effect = lower value 0.989 | S. cerevisiae deletion strains, locus YLR258W, strain gsy2, stronger effect = lower value 0.991 | S. cerevisiae deletion strains, locus YLR262C, strain YPT6 (second series), stronger effect = lower value 1.04 | S. cerevisiae deletion strains, locus YLR262C, strain YPT6, stronger effect = lower value 1.01 | S. cerevisiae deletion strains, locus YLR268W, strain sec22, stronger effect = lower value 1 | S. cerevisiae deletion strains, locus YLR320W, strain mms22, stronger effect = lower value 0.969 | S. cerevisiae deletion strains, locus YLR330W, strain CHS5, stronger effect = lower value 1 | S. cerevisiae deletion strains, locus YLR342W, strain FKS1 (second series), stronger effect = lower value 1.01 | S. cerevisiae deletion strains, locus YLR342W, strain FKS1, stronger effect = lower value 1.04 | S. cerevisiae deletion strains, locus YLR357W, strain rsc2, stronger effect = lower value 1.02 | S. cerevisiae deletion strains, locus YLR370C, strain arc18, stronger effect = lower value 1.02 | S. cerevisiae deletion strains, locus YLR371W, strain rom2, stronger effect = lower value 1.01 | S. cerevisiae deletion strains, locus YLR384C, strain iki3, stronger effect = lower value 1.01 | S. cerevisiae deletion strains, locus YLR418C, strain cdc73, stronger effect = lower value 1.02 | S. cerevisiae deletion strains, locus YML016C, strain PPZ1, stronger effect = lower value 1.02 | S. cerevisiae deletion strains, locus YML032C, strain rad52, stronger effect = lower value 1.01 | S. cerevisiae deletion strains, locus YML120C, strain ndi1, stronger effect = lower value 1.02 | S. cerevisiae deletion strains, locus YML124C, strain tub3, stronger effect = lower value 1.02 | S. cerevisiae deletion strains, locus YMR058W, strain fet3, stronger effect = lower value 1.02 | S. cerevisiae deletion strains, locus YMR078C, strain ctf18, stronger effect = lower value 1.02 | S. cerevisiae deletion strains, locus YMR125W, strain sto1, stronger effect = lower value 0.969 | S. cerevisiae deletion strains, locus YMR129W, stronger effect = lower value 1 | S. cerevisiae deletion strains, locus YMR205C, strain PFK2, stronger effect = lower value 1.02 | S. cerevisiae deletion strains, locus YMR223W, strain ubp8, stronger effect = lower value 1.02 | S. cerevisiae deletion strains, locus YMR231W, strain pep5, stronger effect = lower value 0.997 | S. cerevisiae deletion strains, locus YMR263W, strain SAP30, stronger effect = lower value 1.01 | S. cerevisiae deletion strains, locus YMR307W, strain GAS1, stronger effect = lower value 0.965 | S. cerevisiae deletion strains, locus YNL067W, strain RPL9B, stronger effect = lower value 1.01 | S. cerevisiae deletion strains, locus YNL071W, strain lat1, stronger effect = lower value 0.992 | S. cerevisiae deletion strains, locus YNL128W, strain TEP1, stronger effect = lower value 1.01 | S. cerevisiae deletion strains, locus YNL153C, strain GIM3, stronger effect = lower value 1.01 | S. cerevisiae deletion strains, locus YNL183C, strain NPR1, stronger effect = lower value 0.938 | S. cerevisiae deletion strains, locus YNL209W, strain ssb2, stronger effect = lower value 0.998 | S. cerevisiae deletion strains, locus YNL233W, strain BNI4, stronger effect = lower value 1.01 | S. cerevisiae deletion strains, locus YNL248C, strain rpa49, stronger effect = lower value 0.962 | S. cerevisiae deletion strains, locus YNL250W, strain rad50, stronger effect = lower value 1.02 | S. cerevisiae deletion strains, locus YNL271C, strain bni1, stronger effect = lower value 1.01 | S. cerevisiae deletion strains, locus YNL298W, strain CLA4, stronger effect = lower value 1.02 | S. cerevisiae deletion strains, locus YNL307C, strain MCK1, stronger effect = lower value 1.02 | S. cerevisiae deletion strains, locus YNL322C, strain KRE1 (second series), stronger effect = lower value 1 | S. cerevisiae deletion strains, locus YNR049C, strain mso1, stronger effect = lower value 0.999 | S. cerevisiae deletion strains, locus YNR052C, strain pop2, stronger effect = lower value 1 | S. cerevisiae deletion strains, locus YOL006C, strain TOP1, stronger effect = lower value 1.01 | S. cerevisiae deletion strains, locus YOL012C, strain htz1 1.07 | S. cerevisiae deletion strains, locus YOL147C, strain pex11, stronger effect = lower value 1.01 | S. cerevisiae deletion strains, locus YOR001W, strain rrp6, stronger effect = lower value 1.04 | S. cerevisiae deletion strains, locus YOR061W, strain CKA2, stronger effect = lower value 1.01 | S. cerevisiae deletion strains, locus YOR069W, strain VPS5, stronger effect = lower value 1.01 | S. cerevisiae deletion strains, locus YOR070C, strain gyp1, stronger effect = lower value 0.987 | S. cerevisiae deletion strains, locus YOR080W, strain dia2, stronger effect = lower value 1 | S. cerevisiae deletion strains, locus YOR083W, strain WHI5, stronger effect = lower value 0.989 | S. cerevisiae deletion strains, locus YOR106W, strain vam3, stronger effect = lower value 1.03 | S. cerevisiae deletion strains, locus YOR136W, strain idh2, stronger effect = lower value 1.02 | S. cerevisiae deletion strains, locus YOR144C, strain elg1, stronger effect = lower value 1.02 | S. cerevisiae deletion strains, locus YOR184W, strain ser1, stronger effect = lower value 1.03 | S. cerevisiae deletion strains, locus YOR231W, strain MKK1, stronger effect = lower value 0.979 | S. cerevisiae deletion strains, locus YOR265W, strain rbl2, stronger effect = lower value 1.01 | S. cerevisiae deletion strains, locus YOR270C, strain vph1, stronger effect = lower value 1.02 | S. cerevisiae deletion strains, locus YOR290C, strain snf2, stronger effect = lower value 0.977 | S. cerevisiae deletion strains, locus YOR316C, strain cot1, stronger effect = lower value 1.01 | S. cerevisiae deletion strains, locus YPL051W, strain arl3, stronger effect = lower value 1.01 | S. cerevisiae deletion strains, locus YPL055C, strain LGE1, stronger effect = lower value 1.01 | S. cerevisiae deletion strains, locus YPL078C, strain atp4, stronger effect = lower value 1.04 | S. cerevisiae deletion strains, locus YPL106C, strain sse1, stronger effect = lower value 0.987 | S. cerevisiae deletion strains, locus YPL240C, strain hsp82, stronger effect = lower value 1.01 | S. cerevisiae deletion strains, locus YPL241C, strain CIN2, stronger effect = lower value 1 | S. cerevisiae deletion strains, locus YPL256C, strain CLN2, stronger effect = lower value 0.976 | S. cerevisiae deletion strains, locus YPR119W, strain clb2, stronger effect = lower value 1.01 | S. cerevisiae deletion strains, locus YPR141C, strain kar3, stronger effect = lower value 1.01 | S. cerevisiae deletion strains, locus YPR163C, strain tif3, stronger effect = lower value 1.02 | S. cerevisiae deletion strains, locus YPR167C, strain met16, stronger effect = lower value 1.02 | S. cerevisiae deletion strains, strain wtn01, stronger effect = lower value 1.01 | S. cerevisiae strains, strain wild type, stronger effect = lower value 1.01
